# Legend:
# [1] = biological target: T1, Aspartate--tRNA(Asp/Asn) ligase (Mycobacterium tuberculosis (strain ATCC 25618 / H37Rv)) (UniProt P9WFW3); assay: Assay for Asp RNA synthetase-1 from Mycobacterium tuberculosis; assay type: functional; set-up: scale not given: direction of the effect not stated beside the values; details: 30 µM; further: in the data most compounds retested in dose-response had high values
# T1 sequence (whole entry): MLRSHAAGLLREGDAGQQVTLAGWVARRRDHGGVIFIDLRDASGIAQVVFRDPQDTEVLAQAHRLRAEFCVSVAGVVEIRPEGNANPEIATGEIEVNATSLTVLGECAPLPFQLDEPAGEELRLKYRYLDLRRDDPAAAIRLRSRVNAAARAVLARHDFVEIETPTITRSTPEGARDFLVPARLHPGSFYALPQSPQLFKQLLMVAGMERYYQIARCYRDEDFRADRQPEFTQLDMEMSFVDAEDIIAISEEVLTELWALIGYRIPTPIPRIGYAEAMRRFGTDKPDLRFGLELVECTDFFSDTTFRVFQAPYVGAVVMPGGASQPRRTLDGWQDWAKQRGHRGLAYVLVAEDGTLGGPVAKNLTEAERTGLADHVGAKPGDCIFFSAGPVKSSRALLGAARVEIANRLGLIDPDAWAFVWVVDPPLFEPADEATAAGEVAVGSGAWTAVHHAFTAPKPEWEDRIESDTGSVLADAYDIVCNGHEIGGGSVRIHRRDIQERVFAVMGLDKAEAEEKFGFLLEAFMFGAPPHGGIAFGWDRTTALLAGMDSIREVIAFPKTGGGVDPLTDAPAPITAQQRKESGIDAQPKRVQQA
# [2] = biological target: Shiga toxin 2 (Escherichia coli O157:H7) (UniProt P09385+P09386); assay: E. coli 0.157:H7 Shiga Toxin SOP - stx2 screening assay; assay type: functional; set-up: scale not given: direction of the effect not stated beside the values; details: 30 µM
SMILES,Percent Effect [1] [%],Percent Effect [2] [%]
Cc1cccc2c1cnn2CCCNC(=O)CCCC(=O)O,15.5,-61.8
Cc1ncsc1CN1C[C@@H]2COC[C@]2(COc2ccc(C#N)cn2)C1,-0.365,-16.3
Nc1nccc(-c2c[nH]nc2C2CCCCC2)n1,6.92,-26.9
CN(C)S(=O)(=O)N1CCCC1CC(=O)c1cccs1 (stereo not drawn),2.35,-10.2
Cc1nccn1CC1CCCN1S(=O)(=O)Cc1ccccc1F (stereo not drawn),1.06,-2.92
CC(C)C(NC(=O)NCCNc1ccccn1)c1cccs1 (stereo not drawn),7.74,3.04
CNC(=O)c1cc(S(=O)(=O)C(C)C)cs1,-3.82,-3.3
Cc1ccc(-c2nc(CN3CCN(S(=O)(=O)N(C)C)CC3)cs2)o1,2.34,-12.2
CC(C)c1nnc2n1CCN(CC(=O)N1CCc3ccccc3C1)C2,-3.72,-17

# Reference: ChEMBL document CHEMBL3988442, “University of Dundee, Small-Polar-MMV Screening Library” (2021)
